# Measurements from ChEMBL document CHEMBL4513146, “CO-ADD screening of Karazin Kharkiv National University (Ukraine) compounds”.
# Entries with a potency or affinity are not part of this list.
# What was measured:
# Staphylococcus aureus = settings: Concentration 32 ug.mL-1;; ASSAY_TEST Inhibition of Bacterial Growth; detection method Absorption (OD600); MEDIA CAMHB; plate type 384well; NBS; CORNING #3640; time 18 hr
# Escherichia coli = settings: Concentration 32 ug.mL-1;; ASSAY_TEST Inhibition of Bacterial Growth; detection method Absorption (OD600); MEDIA CAMHB; plate type 384well; NBS; CORNING #3640; time 18 hr
Compound,Inhibition (Staphylococcus aureus),Inhibition (Escherichia coli)
CCOC(=O)c1ccc(NC(=O)CSc2nnc3c4cc(-c5ccc(OC)cc5)nn4ccn23)cc1,10.14%,2.37%
Cc1ccc(-c2cc3c4nnc(SCC(=O)Nc5cccc(Cl)c5C)n4ccn3n2)cc1,-6.47%,-2.31%
O=C(CCc1nnc2c(N3CCCCC3)nc3ccccc3n12)NCCc1ccc(Cl)cc1,11.18%,0.17%
O=C(Cn1nc2c(Sc3cccc(F)c3)nccn2c1=O)Nc1cccc(Br)c1,3.89%,0.56%
CCC(C)NC(=O)c1ccc2c(=O)n(C3CC3)c3nn(CC(=O)NC(C)C)c(=O)n3c2c1 (centres undefined),10.01%,-2.07%
COc1cccc(-n2ccn3c(SCc4cccc(Cl)c4)nnc3c2=O)c1,12.15%,-0.34%
CCC(Sc1nnc2c(=O)n(-c3cccc(OC)c3)ccn12)C(=O)Nc1cc(C)ccc1C (centres undefined),5.06%,-5.33%
CC(C)CCn1c(=O)c2sccc2n2c(=O)n(CC(N)=O)nc12,1.13%,-3.19%
O=C(Cn1nc2ccc(SC3CCCCC3)nn2c1=O)Nc1ccc2c(c1)CCC2,4.8%,-2.69%
COc1ccc(NC(=O)Cn2nc3ccc(Sc4ccccc4)nn3c2=O)cc1,7.63%,-10.85%
COc1ccc(NC(=O)c2ccc3nn(CC(=O)Nc4ccc(C(C)C)cc4)c(=O)n3c2)cc1,9.69%,-3.43%
N#Cc1cccc(NC(=O)Cn2nc3c4cc(-c5ccc(Cl)cc5)nn4ccn3c2=O)c1,2.28%,-5.31%
Cc1nnc2ccc(S(=O)(=O)N(Cc3cccc(Cl)c3)c3ccc(F)cc3)cn12,3.62%,-8.44%
COc1cccc(Oc2nccn3c(=O)n(CC(=O)NCc4cccs4)nc23)c1,7.35%,-2.75%
Cc1cccc(CN(c2cc(C)cc(C)c2)S(=O)(=O)c2cccn3c(C)nnc23)c1,6.42%,-0.75%
COc1ccccc1N1CCN(C(=O)CSc2nnc3c(=O)n(-c4ccccc4)ccn23)CC1,3.83%,-6.8%

Compound,Inhibition (Staphylococcus aureus),Inhibition (Escherichia coli)
Cc1cccc(C)c1NC(=O)Cn1nc2c3c4c(sc3ncn2c1=O)CCCC4,7.51%,-3.38%
COc1cc(OC)c(NC(=O)Cn2nc3c(N4CCOCC4)nccn3c2=O)cc1Cl,4.84%,-1.96%
Cc1ccc(-c2ccc3nn(CC(=O)Nc4c(C)cccc4C)c(=O)n3n2)cc1C,-0.95%,-11.36%
CC(C)c1nnc2c(=O)n(CC(=O)Nc3cccc(F)c3)c3ccccc3n12,22.23%,3.96%
Cc1cc(C)c(NC(=O)Cn2nc3c(N4CCN(c5ccccc5)CC4)nccn3c2=O)c(C)c1,13.62%,-0.55%
COC(=O)c1cccc(NC(=O)Cn2nc3c(N4CCC(C)CC4)nccn3c2=O)c1,-12.03%,-9.95%
COc1ccccc1NC(=O)Cn1nc2c(Sc3ccccc3)nccn2c1=O,-14.27%,-3.78%
CCOc1ccc(-n2ccn3c(SCC(=O)c4cc(C)c(C)cc4C)nnc3c2=O)cc1,7.6%,-6.02%
CCOC(=O)c1ccc(NC(=O)CSc2nc3ccccc3n3c(C(C)C)nnc23)cc1,-3.17%,-9.79%
Cc1ccc(C(=O)C(C)Sc2nnc3c(=O)n(-c4ccc(F)c(F)c4)ccn23)cc1C (centres undefined),19.73%,1.41%
O=c1c2nnc(SCc3cccc(C(F)(F)F)c3)n2ccn1-c1ccc(Br)cc1,11.27%,-4.81%
O=C(CSc1nnc2c(=O)n(-c3ccc(Br)cc3)ccn12)Nc1cccc(F)c1,9.13%,-1.52%
O=c1c2nn(Cc3cccc(Cl)c3)c(=O)n2ccn1-c1ccccc1,0.94%,-5.32%
Cc1ccc(NC(=O)Cn2nc3ccc(SC(C)(C)C)nn3c2=O)c(Cl)c1,-0.06%,-7.75%
Cc1ccc(F)cc1NC(=O)CSc1nc2ccccc2n2c(C(C)C)nnc12,9.29%,-3.01%
O=C(Cn1nc2c3sc(N4CCCC4)nc3ncn2c1=O)Nc1ccc(F)c(Cl)c1,15.3%,1.03%
